# Measured values taken from the supplement of paper PMC3334620.
# Whole data set: some 33,000 sequences, median “E-score (-0.5 to 0.5)” near -0.016, cut for the highest 2% near 0.31. This excerpt belongs to a sample that is enriched for the highest values.
# Molecular target: Cst6 (UniProt P40535)
# Assay: PBM E-score (8-mer binding enrichment) (E-score (-0.5 to 0.5)); higher = stronger / more preferred TF binding
# Settings: protein concentration: 200 nM; construct: GST-DNA-binding domain
# Procedure: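 Universal 'all 10-mer' protein binding microarrays (Agilent AMADID 015681) probed with GST-tagged S. cerevisiae TFs (full-length or DBD) made by in vitro transcription/translation (PURExpress), about 100-200 nM. Bound TF was detected with fluorescent anti-GST. Each ungapped 8-mer (which stands for itself and its reverse complement) is scored by the PBM enrichment score (E-score), a modified Wilcoxon-Mann-Whitney statistic from -0.5 to +0.5, computed with the Universal PBM Analysis Suite. Scale: above 0.35 generally sequence-specific binding.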
# UniProt P40535, sequence (P40535 whole entry): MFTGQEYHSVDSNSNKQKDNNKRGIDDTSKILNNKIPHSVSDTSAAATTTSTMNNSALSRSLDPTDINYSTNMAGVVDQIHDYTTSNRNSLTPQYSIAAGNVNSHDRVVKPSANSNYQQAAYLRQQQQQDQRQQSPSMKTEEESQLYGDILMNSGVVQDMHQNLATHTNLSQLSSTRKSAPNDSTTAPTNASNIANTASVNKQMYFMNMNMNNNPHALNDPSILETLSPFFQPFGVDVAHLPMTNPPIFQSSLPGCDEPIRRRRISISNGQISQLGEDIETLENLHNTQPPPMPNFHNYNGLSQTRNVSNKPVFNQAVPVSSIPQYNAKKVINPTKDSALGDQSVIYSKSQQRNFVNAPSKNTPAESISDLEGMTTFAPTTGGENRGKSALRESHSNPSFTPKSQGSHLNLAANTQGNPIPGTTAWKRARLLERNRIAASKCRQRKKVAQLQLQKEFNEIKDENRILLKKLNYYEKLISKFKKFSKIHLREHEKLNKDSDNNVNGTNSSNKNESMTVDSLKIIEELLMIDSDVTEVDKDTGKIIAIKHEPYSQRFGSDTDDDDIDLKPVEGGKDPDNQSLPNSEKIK
row,Sequence,PBM E-score
1,TATGACAA,0.25
2,ATCAGACA,-0.00162
3,CGGTGACA,0.266
4,CCGCCGCA,0.0944
5,CAAGGATC,-0.012
6,AGGGTGAG,-0.176
7,CTTCTTAC,-0.0252
8,GGTAATGA,0.213
9,CCTTGACC,-0.19
10,TAATATTA,0.391
11,CCCGCTCA,-0.0513
12,CGACGTAC,0.139
13,CCACGTAA,0.275
14,CAAACGTC,0.137
15,GACTTAAC,-0.167
16,ATGGCGTG,0.113
17,ACGCCACG,0.0785
18,AATATTGT,0.306
19,CATGACGG,0.38
20,GGTCACAC,-0.0298
21,GAGTTGGA,-0.0506
22,ACCCGACT,-0.16
23,ACGTCAAC,0.484
24,CAGACAAG,-0.14
25,ACGGTTCC,-0.0941

row,Sequence,PBM E-score
1,CGAAGTCA,0.0581
2,CGTCATTA,0.477
3,ATACATAT,0.337
4,AACATCAC,0.295
5,AACATCAG,0.183
6,AATATATG,0.171
7,CATAATTA,0.304
8,CTAATAAA,0.169
9,ACGCAATA,0.349
10,GTTTATTA,0.164
11,GTGATGGA,0.0419
12,CGAGGCGC,0.188
13,GGAGGCGA,-0.154
14,GGACGTCA,0.468
15,CGCCAGTA,-0.0657
16,AGTAATAC,-0.0264
17,ACTACCCT,-0.111
18,AGACCGTC,-0.127
19,GATGATTA,0.2
20,TCGCGCCA,-0.0121
21,CATATGAG,0.0643
22,ATCCCGGA,-0.249
23,GGGGAAAA,-0.101
24,CTATATTA,0.333
25,CGTCATCC,0.473

row,Sequence,PBM E-score
1,ACTATATC,0.128
2,TAATGACA,0.347
3,ACAATAGC,-0.178
4,AAGTAATG,0.116
5,CTCTCGCC,-0.249
6,ATATGACG,0.472
7,ATTCCATC,0.199
8,GTAGTGAA,0.0467
9,AAATGATG,0.332
10,GAACGGCC,-0.183
11,AGTACATC,-0.0114
12,ACCGTCAG,-0.0719
13,AGAGAAAC,0.0803
14,CAATGATG,0.391
15,AGTCATAC,0.144
16,CTCATGCA,0.00428
17,CGCAGTAG,-0.101
18,AAGCTTTG,-0.087
19,CGAACGAG,-0.108
20,ATACCATC,0.00666
21,AGCGCGTA,0.177
22,CGTCAAGC,0.0721
23,CTCCCTGC,-0.218
24,CACACAAA,0.165
25,CGACGTAA,0.451

row,Sequence,PBM E-score
1,ATAATGAT,0.334
2,GAGACACA,-0.0694
3,GAATGACA,0.259
4,ACGTGACT,0.00931
5,TCGCGCGA,0.169
6,ATTTCGGG,0.0105
7,GTCATATA,0.377
8,ATATATTA,0.336
9,AAATGTCA,0.216
10,AAGGTTGG,0.0155
11,GTACGTCA,0.49
12,AGTCATGC,-0.0259
13,AATTTATA,0.263
14,CGGACATC,-0.196
15,AATTACGG,0.183
16,AGCCGGCT,-0.193
17,AAGAACAA,0.327
18,GCTGGTCC,-0.241
19,GTAATCAA,0.313
20,CTGACGTA,0.489
21,CATCACCC,0.308
22,AAGGAGAG,-0.258
23,AAGCAAAC,0.0375
24,CATGCGAA,0.111
25,ACATCCAA,0.131

row,Sequence,PBM E-score
1,CAATATTA,0.215
2,AAGGACGT,0.0462
3,AAACCCGT,0.0445
4,CGACGACA,-0.054
5,AATCATAG,0.189
6,GTTACGCA,0.266
7,TCTCGTAA,0.305
8,ATTACGTC,0.485
9,ATTGGCAG,-0.165
10,CATTCGTC,0.148
11,AAGTAAAA,0.148
12,AGTCCTTA,-0.0772
13,GGTCATGA,0.239
14,ATGTGTCA,0.286
15,CGTCACAC,0.414
16,AATGATGG,0.186
17,AAGGCGTA,0.0577
18,ACCTATTA,0.0751
19,ACACGGAC,-0.00107
20,GAGTCACC,0.0602
21,ACTGGTGA,-0.0583
22,GTAACGTA,0.302
23,CAGCCAAA,0.0814
24,AACATAAT,0.246
25,AAAATTAA,0.115

row,Sequence,PBM E-score
1,TCAACCCA,-0.0214
2,AGTAACTG,0.00693
3,CATCCGCG,0.151
4,AGCATCAT,0.251
5,AAAGCGCC,0.113
6,CGTTCTCC,-0.174
7,GAGTTTCC,-0.137
8,ACTCAAGT,-0.053
9,AAACAGGT,0.0221
10,GATTTCAA,-0.0222
11,ACATTTCC,0.13
12,AATCATCG,0.039
13,CCGGCGCG,-0.0219
14,ACGTAAAT,0.385
15,TCTCGGCA,-0.0951
16,GATACGGA,0.111
17,AAGGCGCT,0.118
18,AGCCGGGC,-0.185
19,CACGTAAC,0.262
20,CGTCACTA,0.459
21,AGTTGACG,0.324
22,ATGACGGG,0.258
23,CTTCGTAC,-0.193
24,CTAATGAC,0.252
25,GTCTCCAA,-0.00606

row,Sequence,PBM E-score
1,ATAACGTA,0.398
2,TACATCAA,0.283
3,AATTATTG,0.252
4,CCCTAGGA,-0.295
5,TCGACACA,0.108
6,AGTGACAA,0.169
7,CCTCGTCG,-0.0925
8,GCCGTAAA,0.243
9,GCTGGCAA,-0.106
10,TACCTAAA,0.14
11,TGCTACAA,0.0326
12,CTGCTAAG,-0.279
13,AAATACAC,0.141
14,ATGCCGTC,0.323
15,AGAGTTTA,0.176
16,TGGATCAA,0.125
17,ACGTATTA,0.33
18,ACATTAAA,0.198
19,AACGTAAT,0.453
20,GCGCGCGC,0.345
21,GGGCTCGA,-0.112
22,GCATCAGA,0.159
23,TCTAACCA,0.057
24,GTGCTTAA,0.0338
25,AATATGTA,0.211
